Values joined by “and” are separate entries in the source; they are usually repeats but may differ in a detail not shown here. Equal entries are not always repeated. Records with an inconclusive call do not appear. Some structures have more than one record in an assay (separate samples or runs), and their calls can disagree. Active and inactive are the calls of the source. Calls follow the shape of the dose curve; as a rule, active = well fitted activation curve with a large enough effect; inconclusive = small, poorly fitted or top-dose-only effect; inactive = no such curve, though single readings can be large or run the other way.
Potency is read from the fitted curve at half-maximal effect.

For this assay, the target named is Cellular tumor antigen p53 (Homo sapiens) (UniProt P04637). In words: Primary qHTS for small molecule compounds that upregulate eGFP-tagged delta133p53alpha (in N-terminal) cells. (AID 2060322). Also: nearly all actives have a fitted effect of over 75% in size.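 As to activation: cells pre-induced with doxycycline then dosed without doxycycline; series mostly up to about 56 µM; 0% = DMSO vehicle and 100% = reference activator.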 Particulars: NCI-H358 eGFP-delta133p53alpha fluorescence, 24 h; activation: active compounds read high. From the text: Assay Development and Screening Technology
Cellular tumor antigen p53 (Homo sapiens), sequence (P04637 whole entry, looked up): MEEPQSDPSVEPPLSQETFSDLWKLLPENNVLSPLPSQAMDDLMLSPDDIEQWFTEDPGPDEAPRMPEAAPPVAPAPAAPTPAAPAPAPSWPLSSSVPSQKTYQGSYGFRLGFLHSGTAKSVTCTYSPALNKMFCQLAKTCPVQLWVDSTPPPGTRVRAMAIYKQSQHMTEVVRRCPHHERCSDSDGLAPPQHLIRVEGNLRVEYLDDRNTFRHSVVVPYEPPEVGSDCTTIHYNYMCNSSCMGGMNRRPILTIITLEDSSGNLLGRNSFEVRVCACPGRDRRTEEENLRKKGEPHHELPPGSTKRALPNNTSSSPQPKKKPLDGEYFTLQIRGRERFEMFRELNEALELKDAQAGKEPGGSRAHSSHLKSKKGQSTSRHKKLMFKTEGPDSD
National Center for Advancing Translational Sciences (NCATS),
National Institute of Health (NIH), Rockville, Maryland
Cellular senescence (CS) is one of the hallmarks of aging and age-related diseases. Senescent cells are characterized by an irreversible growth arrest, an increase in senescence-associated beta-galactosidase (SA-beta-gal) activity and p16INK4a expression, an activation of the DNA damage response pathways, and the emergence of a senescence-associated secretory phenotype (SASP).
Delta133p53alpha, a human/primate-specific p53 protein isoform, delays or inhibits the induction of CS and SASP in various types of human cells, including progeria-derived fibroblasts, primary normal astrocytes, and CD8+ T lymphocytes. Induction of delta133p53alpha with small molecule compounds may provide therapeutic opportunities for inhibition of senescence/SASP-associated pathologies in progeria syndromes, astrocyte-mediated neuroprotection in neurodegenerative diseases, and possibly prevention and treatment of a wider range of senescence- and aging-associated diseases.
Here we report the development and validation of a cell-based quantitative high throughput screening (qHTS) assay in 1,536-well format. This qHTS assay uses the NCI-H358 cell line with doxycycline-inducible expression of enhanced green fluorescent protein (eGFP)-tagged delta133p53alpha, which allows efficient and highly quantitative measurement of the protein levels.
PROTOCOL TABLE (as described by Inglese J, Shamu CE and Guy RK. 2007)
SEQUENCE No. (e.g., 1, 2, 3, etc.); […] (e.g., Cells, Incubation, Reagent, etc.); VALUE; DESCRIPTION.
1; Cells; 4uL; 800 doxycycline treated cells / well in doxycycline-free media, 1536-well black, clear-bottom low base Aurora microplates.
2; Compounds; 23 nL; Kalypsis pin tool (Wako) equipped with 1536-well pin heads, 5-azacytidine positive control.
3; Incubation; 24 hr; 37C, 5% CO2; 95% relative humidity.
4; Aspiration; 1x; BioTek EL406 washer dispenser (Agilent).
5; Fixing; 3.5% paraformaldehyde, BioTek EL406 washer dispenser (Agilent).
6; Washing; 1x PBS; BioTek EL406 washer dispenser (Agilent).
7; Nuclei staining; 1:1000 dilution of Hoechst 33342 (Thermofisher), BioTek EL406 washer dispenser (Agilent).
8; Incubation; 20 min; in the dark at room temperature.
9; Washing; 2x, 1x PBS (ThermoFisher), BioTek EL406 washer dispenser (Agilent).
10; Reagent; 10 uL; 1x PBS per well, sealed with clear adhesive tape.
NOTES (numbers refer to sequence numbers above).
1. NCI-H358 cells expressing eGFP-tagged delta133p53alpha were grown in T75 culture flasks and treated with doxycycline for 24h, at 10 ng/ml for eGFP-D133p53a cells (N-terminal cell) and 100 ng/ml for D133p53a-eGFP cells (C-terminal cells). Cells were trypsinized, counted using a Counted 3 Automated Cell Counter (Thermo Fisher), and diluted to a concentration of 200,000 cells/ml. A Multidrop Combi Reagent Dispenser (ThermoFisher) was used to dispense 800 cells/well in […] of doxycycline-free media, into 1536-well black/clear bottom low base plates (AuroraMicroplates).
2. After plating cells, 23 nl of compound library, DMSO vehicle control or positive control (5-azacytidine) were transferred by Pin Tool (Wako). The plate map layout was the same for each plate: (column 1) non-doxycycline treated cells + DMSO vehicle control; (column 2) doxycycline treated cells + DMSO vehicle control baseline; (column 3) doxycycline treated cells + positive control 57.5 uM final concentration 5-azacytidine; (column 4) doxycycline treated cells + serial dilution of 5-azacytidine, 16-point 1:2 titration spanning 1.8 nM to […] final concentration; (columns 5-48) doxycycline treated cells + titration of library compounds.
3. Cells were incubated at 37 °C, 5 % CO2, 95% RH with breathable metal lid for 24h.
4-10. […] After two washes, 10 ul of 1X PBS (Thermo Fisher) was dispensed to each well. Clear adhesive plate seals (VWR) were applied and plates stored at 4 °C.
11. […]
Background: qHTS replaces the single test concentration by a dilution series.
For the molecule `CCCCCCCC(=O)[O-].CCCCCCCC(=O)[O-].[Zn+2]`, the activation is 14.1% (inactive).
With `COc1ccc(C2(C#N)CCC(C(=O)O)CC2)cc1OC1CCCC1` (stereo not given), the activation was -6.96% (inactive) and -15.7% (inactive).
As for `COc1ccc(-c2cc3nccn3c(Nc3ncccc3C(N)=O)n2)cc1OC`, the activation is 14.1% (inactive) and the Potency was 4.78 µM (active).
On to `COc1c(C)c(OCC(O)C(C)(C)O)cc2c1CNC2=O` (stereo not given), for which the activation is -1.79% (inactive).
The same measure, in the same setting: the result for `Nc1nonc1C(=Nc1ccc(F)c(Cl)c1)NO` reads -6.33% (inactive); that for `O=C(c1ccccc1)c1c(O)cc(O)cc1O[C@@H]1O[C@H](CO)[C@@H](O)[C@H](O)[C@H]1O`, -13% (inactive).
With `O=c1[nH]c(=S)[nH]c(-c2ccccc2)c1Cc1c(O)ccc2ccccc12`, the activation is -41.1% (inactive).
On the same count and under the same terms, the figure for `Cc1c(CN(C)C(=O)/C=C/c2cnc3c(c2)CCC(=O)N3)oc2ccccc12` is 8.33% (inactive); for `CC1(C=O)CCCC2(C)C1CCC13CC(CO)C(CCC12)C3` (stereo not given) it is -9.92% (inactive); for `C/C=C(\C)C(=O)OCC1OC(OC2OC(COC(=O)/C(C)=C/C)C(OC3OC(CO)C(OC(=O)/C(C)=C/C)C(OC(=O)/C(C)=C/C)C3O)C(O)C2O)C(O)C(O)C1OC1OC(CO)C(OC(=O)/C(C)=C/C)C(OC(=O)/C(C)=C/C)C1O` (stereo not given) it is -19.8% (inactive).
Still for that read-out and setting: the figure for `CC(=O)Nc1ccc(S(=O)(=O)Nc2cc(C)on2)cc1` is 11.9% (inactive); for `Cc1c(C(=O)NCCO)[n+](=O)c2ccccc2n1[O-]` it is -11.7% (inactive).
For `c1ccc(OCc2ccc(CCCN3CCOCC3)cc2)cc1`, the activation is -7.53% (inactive).
Same read-out and setting: the result for `C[C@H](O)[C@H](O)[C@H]1CNc2nc(N)[nH]c(=O)c2N1` reads 10.3% (inactive); that for `Nc1ncnc2c1nc(Cl)n2[C@@H]1O[C@H](CO)[C@@H](O)[C@@H]1O`, -2.08% (inactive).
On the same count and under the same terms, the figure for `CC(C)(O)C1=CCC23COC(C2)C(O)(C(=O)O)CCC13` (stereo not given) is -6.87% (inactive).
As for `O=C1NC(=O)C(c2c[nH]c3ccccc23)=C1c1c[nH]c2ccccc12`, the Potency is 27.3 µM (active).
As for `Cc1c(Nc2ncccc2C(=O)O)cccc1C(F)(F)F`, the activation is -5.08% (inactive).
On the same count and under the same terms, the result for `CCN(CC)CCOC(=O)C(c1ccccc1)C1CCCCC1` (stereo not given) reads 14.2% (inactive); that for `COc1ccc2c(c1)C(=O)N(CCc1ccc(S(=O)(=O)NC(=O)NC3CCCCC3)cc1)C(=O)C2(C)C`, -11.7% (inactive) and 6.33% (inactive).
As to `Clc1ccccc1CN1CCc2sccc2C1`, the activation was 16.7% (inactive) and the Potency was 17.2 µM (active).
In the case of `C[C@H](Nc1cc2c(-c3ccc4c(c3)OCO4)noc2cn1)c1ccccc1`, the activation is 4.77% (inactive).
Turning to `CCCNC(=O)Nc1ccc(Oc2ncnc3cc(OC)c(OC)cc23)cc1Cl`, the Potency is 26.9 µM (active) and the activation is 17.1% (inactive).
For `CC(C)CCNC(=O)[C@H](CC(C)C)NC(=O)[C@H]1O[C@@H]1C(=O)O`, the activation is -9% (inactive).
The same measure, in the same setting: the result for `O=C(NCc1ccccc1)[C@H](Cc1ccccc1)NC(=O)[C@@H]1O[C@@H]1C(=O)NCCc1ccc(O)cc1` reads 16.6% (inactive).
For `CCN=C1N[C@@H]2[C@@H](O)[C@H](O)[C@@H](CO)O[C@@H]2S1`, the activation was 1.43% (inactive).
Same read-out and setting: the figure for `COC(=O)C(CC1CCCC1)c1ccc(S(C)(=O)=O)cc1` (stereo not given) is 0.955% (inactive).
Same read-out and setting: the result for `CCC(COC)n1nnc2c(Nc3ccc(OC)cc3C)nc(C)cc21` (stereo not given) reads -5.25% (inactive).
`COc1cc(O)c2c(c1)C1OC1C[C@H](O)[C@H](O)C(=O)/C=C\C[C@H](C)OC2=O` (stereo not given in full): the Potency was 21.3 µM (active).
As for `Cc1n[nH]c(C)c1Cc1sc2c(c1C(=O)N1C[C@H](O)CO1)c(=O)n(C)c(=O)n2CC(C)C`, the activation was 19.3% (inactive) and -2.33% (inactive).
For `CC1(C)CC[C@]2(C(=O)O)CC[C@]3(C)C(=CCC4[C@@]5(C)CC[C@H](O[C@@H]6O[C@H](C(=O)O)[C@@H](O)[C@H](O)[C@H]6O)C(C)(CO)C5CC[C@]43C)C2C1` (stereo not given in full), the activation was 12.2% (inactive).
Still for that read-out and setting: the figure for `CC(=O)OCC(=O)[C@@]1(O)CC[C@H]2[C@@H]3CCC4=CC(=O)C=C[C@]4(C)[C@@]3(F)[C@@H](O)C[C@@]21C` is -10.7% (inactive); for `CCOC(=O)c1ccc(NC2CCCCC2)c(N)c1` it is -6.21% (inactive); for `CC[C@@H](C)Nc1cc(C(=O)NC2CC3CCC(C2)N3c2ccc(C(=O)C3CC3)cn2)c(C)cc1C(N)=O` (stereo not given in full) it is -11% (inactive).
Take `O=C(COCC(=O)N1CCN(C(c2ccccc2)c2ccccc2)CC1)Nc1ccc(Cl)cc1C(=O)O`: the activation was -25.3% (inactive).
Same read-out and setting: the figure for `C/C=C(\C)C(=O)OC1C(C)C2(O)C3C=C(C)C(=O)C3CC(CO)=CC2C2C(C)(C)C12OC(C)=O` (stereo not given) is -19.8% (inactive); for `CCN(CC)C(=O)N1CCN(C)CC1` it is -2.51% (inactive).
